Bioassay records as filed in PubChem BioAssay.
In the library only some 5.1% were active in any assay of this set; here they are far more common.
CRFBP-R2 agonist – agonists of CRF-BP/CRF-R2 complex, primary screen, cell-based, HEK293, calcium dye fluorescence, uHTS. calcium dye fluorescence (FLIPR); percent of saturating CRF peptide response. activation, % at 13.2 µM. 350,000 tested, 0.46% active;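 active means activation of at least 50%, plus an integration ratio under a set limit after plate pattern correction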
ANO1 activ – TMEM16A chloride channel activators or potentiators, primary screen, cell-based, HTS. AID 623877, 2012. 340,000 tested, 0.3% active. HEK293 TMEM16A/YFP-H148Q/I152L, iodide quench fluorescence; active compounds read low. B-score at 10 µM;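 active means fluorescence-ratio B-score plate-corrected deviation score at least 3 library SD below zero, with starting fluorescence score within 5 deviations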;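 further: channel opened by trigger with iodide after compound preincubation; score built on the fluorescence ratio of max minus min over baseline; more negative score means more quench and so TMEM16A activation or potentiation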
Target sequence (Q8BHY3 whole entry, looked up): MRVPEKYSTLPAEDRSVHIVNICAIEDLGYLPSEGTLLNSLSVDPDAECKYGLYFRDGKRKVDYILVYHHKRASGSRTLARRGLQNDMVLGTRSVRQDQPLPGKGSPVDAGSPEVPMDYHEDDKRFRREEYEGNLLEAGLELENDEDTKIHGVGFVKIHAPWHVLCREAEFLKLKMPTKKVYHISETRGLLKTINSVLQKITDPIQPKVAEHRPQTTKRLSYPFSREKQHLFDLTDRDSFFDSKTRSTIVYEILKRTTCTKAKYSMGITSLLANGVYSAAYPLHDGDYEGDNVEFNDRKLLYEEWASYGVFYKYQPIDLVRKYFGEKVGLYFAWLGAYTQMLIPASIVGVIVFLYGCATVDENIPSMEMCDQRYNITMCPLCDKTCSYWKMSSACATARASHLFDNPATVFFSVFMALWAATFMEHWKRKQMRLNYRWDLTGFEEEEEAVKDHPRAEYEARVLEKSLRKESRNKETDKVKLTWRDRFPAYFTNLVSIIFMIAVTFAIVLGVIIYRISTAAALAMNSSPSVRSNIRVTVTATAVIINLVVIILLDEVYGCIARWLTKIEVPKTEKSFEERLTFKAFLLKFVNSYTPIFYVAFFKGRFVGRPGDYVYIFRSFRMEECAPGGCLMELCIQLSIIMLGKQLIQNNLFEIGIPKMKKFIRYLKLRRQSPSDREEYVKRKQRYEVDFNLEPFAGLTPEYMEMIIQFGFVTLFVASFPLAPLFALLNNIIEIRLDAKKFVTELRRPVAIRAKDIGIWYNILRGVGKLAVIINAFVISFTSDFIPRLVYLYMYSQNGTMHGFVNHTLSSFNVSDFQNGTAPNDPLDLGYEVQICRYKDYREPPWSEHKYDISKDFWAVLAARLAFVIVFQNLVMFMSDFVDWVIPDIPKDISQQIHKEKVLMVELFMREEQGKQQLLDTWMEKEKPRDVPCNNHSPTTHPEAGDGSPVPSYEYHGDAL
NR3A LBD binder – binders of NR3A ligand-binding domain, primary screen, biophysical, differential scanning fluorimetry, uHTS; Glutamate receptor ionotropic, NMDA 3A (GRIN3A) ligand-binding domain; NR3A LBD differential scanning fluorimetry, Tm shift; 0% = protein alone, 100% = glycine-bound protein; Tm shift relative to glycine control, % at 25 µM; 340,000 tested, 2.5% active; AID 1259313, 2017;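 active means melting temperature shift of at least 10% of the positive control shift, at one fixed dose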
CRFBP-R2 block – antagonists of CRF-BP/CRF-R2 complex, primary screen, cell-based, HEK293, calcium dye fluorescence, uHTS; CRF-induced calcium fluorescence; inhibition, % at 11.8 µM; 350,000 tested, 0.59% active;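 active means inhibition of the ligand-induced calcium signal above about 50% at the single tested concentration, limit read from the data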
MPTP inh – mitochondrial permeability transition pore inhibitors, primary screen, biochemical, isolated mouse mitochondria, absorbance; Ca2+ swelling absorbance, 30 min; inhibition, % at 10 µM; 360,000 tested, 1.4% active; AID 602449, 2012;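 active means inhibition of 50% or more, scaled per plate between neutral and stimulator controls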
TMEM16A inh – TMEM16A chloride channel inhibitors, primary screen, cell-based, HTS; HEK293 TMEM16A/YFP iodide influx fluorescence, ionomycin; AID 588511, 2011; 310,000 tested, 1.2% active; normalized B-score (activity score, 25-100; higher = stronger inhibition) at 10 µM;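 active means ratio plate-corrected score three or more library SD toward inhibition, starting fluorescence score within five deviations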;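 further: score derived from kinetic fluorescence span divided by baseline fluorescence per well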
Each line names hits and unclear results; the compound was inactive in the other large screens.

COc1ccc(Cc2c(-c3ccc(OC)c(OC)c3)nc3ccc(C)cn23)c(C)c1	none (no result: CRFBP-R2 agonist, ANO1 activ, NR3A LBD binder, CRFBP-R2 block, TMEM16A inh)
CN(c1ccccc1)S(=O)(=O)c1ccc(C(=O)Nc2ccncc2)cc1	none
COc1cc2oc3ccccc3c2cc1N(CC(=O)N(C)C)S(=O)(=O)c1ccc(C)cc1	none
O=C(NN=Cc1ccc(O)cc1)C(=O)NN=Cc1ccc(O)cc1	none (no result: TMEM16A inh)
CN1CCN(S(=O)(=O)c2ccc(Br)c3ccccc23)CC1	none
Cc1cccc(OCc2nnc(SCC(=O)N(c3ccccc3)C3CCS(=O)(=O)C3)o2)c1 (stereo not drawn)	none (no result: TMEM16A inh)
Cc1ccnc(NC(c2ccccc2)c2ccc3cccnc3c2O)c1 (stereo not drawn)	NR3A LBD binder 148 (no result: TMEM16A inh)
O=C(Nc1ccc(-c2nc3ccccc3[nH]2)cc1)c1ccc2c(c1)OCO2	NR3A LBD binder 30
Nc1cc(S(=O)(=O)Nc2ccccc2Cl)ccc1N1CCCCC1	none (no result: TMEM16A inh)
COC(=O)Cn1cnc2c(nnn2-c2ccc(OC)cc2)c1=O	none
Cc1cc(C)c(C)c(S(=O)(=O)Nc2ccccc2C(=O)O)c1C	CRFBP-R2 block 85.3
CC12CCCCN1CCCc1c2[nH]c2ccccc12 (stereo not drawn)	CRFBP-R2 agonist 50.5
CCOc1ccccc1N(C)C(=O)Cn1ncc2c([nH]c3ccccc32)c1=O	CRFBP-R2 block 93.8
CC(=O)NCc1ccc(-c2csc(-c3cccs3)n2)cc1	none
CC(=O)n1cc(/C=N/NC(=O)c2ccccc2O)c2ccccc21	NR3A LBD binder 32.3
COc1ccc(C(=O)Nc2ccc(S(=O)(=O)Nc3cc(C)nc(C)n3)cc2)cc1OC	ANO1 activ -6.7
COc1cc2c(cc1OC)C(c1c(Cl)cccc1Cl)NC(=O)C2 (stereo not drawn)	CRFBP-R2 agonist 52.1
CCN(CC(=O)NC1CC1)S(=O)(=O)c1ccc(OC)cc1	none
O=C(COC(=O)c1ccc(O)cc1O)Nc1cc(-c2ccccc2)nn1-c1ccccc1	NR3A LBD binder 24.7
O=C(CN1CCN(CC(=O)c2ccccc2)CC1)c1ccccc1	none (no result: TMEM16A inh)
Cc1cc(C(=O)N/N=C/c2ccc(-c3ccc(C)c(Cl)c3)o2)n[nH]1	NR3A LBD binder 15
COC(=O)c1ccc(N2CCN(c3ccccc3)CC2)nc1	none
N#Cc1ccc(/C=C/C(=O)c2ccccc2)cc1	NR3A LBD binder 12.1
O=C(CSc1ccc(-c2ccc(Cl)cc2)nn1)Nc1ccc2c(c1)OCCO2	NR3A LBD binder 12
Cc1ccc(C(=O)Nc2ccc(C(=O)N/N=C/c3ccc(C)o3)cc2)cc1	NR3A LBD binder 15
N#Cc1c(SCC(=O)Nc2nc3ccc(Br)cc3s2)sc2c(O)cc(=O)[nH]c12	NR3A LBD binder 18
CCOc1ccc(C(=O)OCC(=O)NCCNC(=O)COC(=O)c2ccc(OCC)cc2)cc1	NR3A LBD binder 14
CC1(C(=O)NS(=O)(=O)c2ccc(F)cc2F)CCN1C(=O)CCc1ccccc1 (stereo not drawn)	none (no result: CRFBP-R2 agonist, ANO1 activ, NR3A LBD binder, CRFBP-R2 block, TMEM16A inh)
Cc1ccc(SCc2c(C(=O)N/N=C/c3ccc4c(c3)OCO4)nnn2-c2nonc2N)cc1	NR3A LBD binder 31
COc1ccc(OCCSc2ncc(CO)n2C)cc1	none
CCOC(=O)Cc1c(Sc2ccccc2)c2ccccc2n1C	NR3A LBD binder 11.6
Cc1cccc(N2CCc3c2nc2ccc(Br)cc2c3N)c1	NR3A LBD binder 37.3
CCN(CC)c1ccc(/C=N/NC(=O)c2cc3ccccc3[nH]2)cc1	NR3A LBD binder 13.7
O=C(Nc1ccc2oc(=O)ccc2c1)c1ccc(-c2cccc([N+](=O)[O-])c2)o1	NR3A LBD binder 35
CC(=O)c1ccc2ccccc2c1OC(=O)c1ccncc1	none (no result: ANO1 activ, NR3A LBD binder, TMEM16A inh)
Cc1nn(C)c(C)c1-c1c(C#N)c(N)nc2c1CCCCCC2	ANO1 activ -6.13
Nc1nonc1-n1nnc(C(=O)N/N=C/c2ccco2)c1CSc1ccccc1	NR3A LBD binder 27
Oc1ccc(/C=N/NC(=S)Nc2cccnc2)c(O)c1	NR3A LBD binder 11.8
COc1ccccc1-c1ccc(SCc2cccc(C)c2)nn1	TMEM16A inh 100
COc1cc2ccccc2cc1C(=O)Nc1ccc2oc(=O)ccc2c1	NR3A LBD binder 15
Oc1ccc(-c2cc(-c3ccc(O)cc3)nc(-c3ccccc3)n2)cc1	NR3A LBD binder 29
Cc1ccc(NC(=O)/C(C#N)=C(\N)C(Cl)(Cl)Cl)nc1	ANO1 activ -11.1
COc1ccc(/C=C/C(=O)NCc2cn(C)nc2C)cc1COc1ccc(Cl)cc1Br	CRFBP-R2 block 92, TMEM16A inh 100
NS(=O)(=O)c1ccc(NC(=O)COC(=O)c2cn(-c3ccccc3)nc2-c2ccccc2)cc1	NR3A LBD binder 21.7
Oc1sc(C=Nc2ccccc2)c2ccccc12	CRFBP-R2 agonist 123.4
O=C(c1ccco1)N1CCN(C(=O)c2ccc(COc3ccc4c(c3)CCC4)o2)CC1	none
CC(=O)N/C(=N/c1nc(C)cc(C)n1)Nc1ccc(C)cc1C	none
COc1ccc(/C=C/C(=O)c2ccc(O)cc2)cc1	NR3A LBD binder 11.0
CC1CCc2c(sc(NC(=O)c3c([N+](=O)[O-])cnn3C)c2C(N)=O)C1 (stereo not drawn)	none
Cc1ccc(S(=O)(=O)NC2=NCN(C3CCN(Cc4ccccc4)CC3)CN2)cc1	CRFBP-R2 block 109
Cc1cccc(C(=O)Oc2ccccc2/C=N/NC(=O)c2ccc(NC(=O)C(C)(C)C)cc2)c1	none
O=C(CSc1n[nH]c(-c2ccncc2)n1)Nc1ccc(Br)cc1	none
CCCCN(Cc1cc2cc(OC)ccc2[nH]c1=O)C(=O)c1ccccn1	NR3A LBD binder 12.5
COc1ccccc1C(=O)Nc1ccc(S(=O)(=O)Nc2cc(C)nc(C)n2)cc1	NR3A LBD binder 15.7
CCOc1ccc2cc(S(=O)(=O)N3CCCCC3)ccc2c1	none
Clc1ccc2nncn2n1	CRFBP-R2 block 77
CN1CCN(C(=O)c2cccc(-c3ccc4nccn4c3)c2)CC1	none (no result: CRFBP-R2 agonist, ANO1 activ, NR3A LBD binder, CRFBP-R2 block, TMEM16A inh)
CN1/C(=C\C(=O)COC(=O)c2ccc(O)cc2)C(C)(C)c2ccccc21	none
C=CCNC(=S)Nc1ccc(Br)cc1F	none
CCCCn1c(N)c(N(CCOC)C(=O)COC(=O)COc2ccccc2C#N)c(=O)[nH]c1=O	none
COc1cc(OC)c2cc(C(=O)N/N=C/c3ccccc3O)[nH]c2c1	NR3A LBD binder 36.6
Nn1c(Cc2cccc3ccccc23)n[nH]c1=S	none
